From PubChem BioAssay (NCATS)
Inconclusive results are not listed. Activity calls are given as the source filed them. Calls come from the whole dose curve; as a rule, active = well fitted inhibition curve with a large enough effect; inconclusive = small, poorly fitted or top-dose-only effect; inactive = flat fitted curve, though single readings scatter.

Legend:
Test in all cases: qHTS profiling for inhibitors of Plasmodium falciparum proliferation (AID 504749); note: nearly all actives have a fitted effect of over 60% in size
Settings in all cases: P. falciparum in erythrocytes, SYBR Green DNA, 72 h; series mostly up to 28.7 µM
CP256 = test system: CP256
How it was run: (§1)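 SYBR Green fluorescence of parasite DNA, read after lysis and overnight dark incubation, measured growth over 72 h in erythrocyte culture at 0.3% parasitemia and 2.5% hematocrit. Data normalised to DMSO and 0.29 uM artemisinin, with plate-drift correction.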

CP260 = test system: CP260
How it was run: as §1

CP262 = test system: CP262
How it was run: as §1

CP265 = test system: CP265
How it was run: as §1

CP266 = test system: CP266
How it was run: as §1

CP268 = test system: CP268
How it was run: as §1

CP269 = test system: CP269
How it was run: as §1

CP286 = test system: CP286
How it was run: as §1

CP291 = test system: CP291
How it was run: as §1

CP297 = test system: CP297
How it was run: as §1

CP305 = test system: CP305
How it was run: as §1

CP315 = test system: CP315
How it was run: as §1

CP325 = test system: CP325
How it was run: as §1

CP329 = test system: CP329
How it was run: as §1

CP335 = test system: CP335
How it was run: as §1

DFO2036 = test system: DFO2036
How it was run: as §1

DIV14 = test system: DIV14
How it was run: as §1

DIV17 = test system: DIV17
How it was run: as §1

DIV30 = test system: DIV30
How it was run: as §1

Dd2 = test system: Dd2
How it was run: as §1

ECU = test system: ECU
How it was run: as §1

FAB9 = test system: FAB9
How it was run: as §1

GB4 = test system: GB4
How it was run: as §1

HB3 = test system: HB3
How it was run: as §1

ICS = test system: ICS
How it was run: as §1

JCK = test system: JCK
How it was run: as §1

N140 = test system: N140
How it was run: as §1

P93_24 = test system: P93_24
How it was run: as §1

P94_40 = test system: P94_40
How it was run: as §1

PAD = test system: PAD
How it was run: as §1

PC15 = test system: PC15
How it was run: as §1

PC26 = test system: PC26
How it was run: as §1

PC49 = test system: PC49
How it was run: as §1

SC27B = test system: SC27B
How it was run: as §1

TAB109 = test system: TAB109
How it was run: as §1

TAB113 = test system: TAB113
How it was run: as §1

TAB165 = test system: TAB165
How it was run: as §1

W2 = test system: W2
How it was run: as §1

Measured: Potency

NS(=O)(=O)c1cc2c(cc1Cl)N[C@H](Cc1ccccc1)NS2(=O)=O
inactive: all assays above
